# Bioassay records as filed in PubChem.
# Shown are actives, neighbours in structure and some others; about 13% of the full set was active somewhere.
# LASV entry inh = blocks Lassa virus binding to or entry into cells; 300,000 tested, 1.2% active; Lassa virus pseudotype entry inhibition, cell reporter; AID 540256; Potency, µM (highest dose often 37.9 µM), most hits filed as inhibitors; calls by dose curve; tested in HEK293 cells; note: nearly all actives have a fitted effect of over 50% in size
# FMDV antiviral = antivirals against foot and mouth disease virus. FMDV antiviral cell-based qHTS. Potency, µM (top dose mostly 57.9 µM), most hits filed as inhibitors. 410,000 tested, 1.2% active. AID 1159524; calls by dose curve; tested in HEK293T cells; note: read-out not given here; nearly all actives have a fitted effect of over 45% in size
# Cycloheximide cs = counter-screen for Shiga toxin inhibitors: cycloheximide protein synthesis inhibition | 300,000 tested, 12% active | cell reporter, cycloheximide protein synthesis inhibition counterscreen | max response, %; in the data active = max response mostly above about 13%, no sharp cut-off; inactive = mostly below about 14%; note: read at 38.3 µM for the half of the compounds with a filed dose
# Marburg entry inh = Marburg virus entry inhibition; Marburg virus pseudotyped entry inhibition, cell reporter; Potency, µM (highest dose often 37.8 µM), usual class: inhibitors; 300,000 tested, 1.8% active; calls by dose curve; tested in HEK293 cells
# HCV inh = blocks hepatitis C virus; Huh7.5.1 HCVcc-Cre infection, luciferase reporter, 44 h; Potency, µM (doses to about 41.8 µM), actives largely listed as inhibitors; 340,000 tested, 3.4% active; AID 651820; active = well fitted inhibition curve with a large enough effect; inconclusive = small, poorly fitted or top-dose-only effect, or another doubt; inactive = no such curve, though single readings can be large or run the other way
#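 Cells (1,000/well) were plated 4 h before compound, then infected with HCVcc-Cre virus (~0.5 moi). After 44 h further culture, infection was read as luciferase luminescence following a 15 min substrate incubation at room temperature.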
# Shiga toxin inh = inhibitors of Shiga toxin in Vero cells | AID 2315 | Vero cells, Shiga toxin protein synthesis inhibition reporter | inhibition, % at 38.7 µM | 290,000 tested, 9.2% active; in the data active = inhibition mostly above about 28%, no sharp cut-off; inactive = mostly below about 43%
# Hits are given with their value; - = inactive; ? = inconclusive; . = no result given.
SMILES,LASV entry inh,FMDV antiviral,Cycloheximide cs,Marburg entry inh,HCV inh,Shiga toxin inh
C#CC(C)(C)NC(=O)c1ccc(-c2ccccc2F)cc1,-,-,30.1,?,-,63.7
CC(C)Cn1c(N)c(C(=O)COC(=O)C2Cc3ccccc3CN2S(C)(=O)=O)c(=O)n(C)c1=O (stereo unspecified),-,-,.,?,11µM,.
CCC(=O)N1c2ccccc2CC1C(=O)NCCc1ccccc1 (stereo unspecified),-,-,.,.,.,.
CN(C)c1ccc(C=Nc2ccccc2)cc1,?,.,-,-,-,-
CCCCCC(=O)N/N=C(\C)c1ccc(N2CCCCC2)cc1,-,-,48,?,-,58
COCCOC(=O)C1=C(C)NC(=O)NC1c1cn(-c2ccccc2)nc1-c1ccccc1 (stereo unspecified),-,-,.,?,.,.
COc1ccc(-c2cc3ccccc3[nH]2)cc1,-,-,41.6,-,-,99.7
COc1ccc2[nH]c3c(c2c1)CCN1C(=O)C(CC(=O)NCc2ccco2)C[C@H](C(=O)N2CCOCC2)[C@@]31C (stereo partly specified),.,-,.,.,-,.
CCCS(=O)(=O)c1cnc(C2COc3ccccc3O2)nc1N (stereo unspecified),.,35µM,-,.,-,-
CN(c1c(C#N)c(C(F)(F)F)nn1C)N(S(C)(=O)=O)S(C)(=O)=O,-,-,-,-,-,-
CCOC(=O)CCc1ccc(NC(=O)/C=C/c2ccc([N+](=O)[O-])o2)cc1,7.08µM,25.1µM,.,?,?,.
COc1ccc(-c2nc(CS(=O)(=O)CC(=O)NCCCc3ccccc3)c(C)o2)cc1,.,-,-,.,?,-
CN(C(=O)c1cccc(Nc2ccc(-c3ccc4c(c3)OCCO4)nn2)c1)C1CCCCC1,14µM,-,53,?,?,64
Cc1ccc(S(=O)(=O)CC(CN2CCCCC2)N2CCCCC2)cc1 (stereo unspecified),-,28µM,-,-,16µM,-
Cc1ccccc1C1=N/C(=C/c2cccs2)C(=O)O1,.,-,-,.,-,-
Cc1c(NC(=O)C(C)OC(=O)COc2ccccc2)c(=O)n(-c2ccccc2)n1C (stereo unspecified),-,-,-,-,-,-
Cc1cc(CNC(=O)COc2ccc(C#N)cc2)c2ccccc2n1,-,-,-,-,?,-
CCCCOP(=O)(OCCCC)C(O)c1ccc(F)cc1 (stereo unspecified),?,-,-,-,-,-
COc1ccc2[nH]c(=O)c(CNc3ccccc3C)cc2c1,?,-,43,?,-,90
CC(C)(C)OC(=O)N1CCC(c2c(C(=O)NCCc3ccsc3)cnn2-c2ccccc2Cl)CC1,?,-,.,.,.,.
CC(C)CNc1nc(S(=O)(=O)c2ccccc2)c(Cl)s1,-,-,-,-,-,-
CCOc1cc(CNCCO)cc(Br)c1OCc1ccccc1,?,-,-,?,10µM,-
Cc1cccc(C(=O)Nc2ccccc2SCC(=O)Nc2ccc(C)c(Cl)c2)c1,?,-,22,?,-,-
COc1ccc(C(=O)NC(C(=O)NCCc2ccc3c(c2)OCCO3)C(C)C)cc1 (stereo unspecified),.,-,21,.,-,74
CCN=C1S/C(=C\c2ccc(OC)c(OCC)c2)C(=O)N1CC,-,.,-,-,-,-
SMILES,LASV entry inh,FMDV antiviral,Cycloheximide cs,Marburg entry inh,HCV inh,Shiga toxin inh
NNC(=O)c1ccc2c(c1)S(=O)(=O)NNC2=O,-,-,-,-,-,-
O=C(Oc1ccc2ccccc2c1)c1cncc(Br)c1,-,-,-,?,-,-
Cc1[nH]c2ccccc2c1/C=N/Nc1ccc(F)cc1F,-,.,31,-,-,30
COc1ccc(CNC(=O)C(=O)NCC2OCCN2S(=O)(=O)c2ccc(F)cc2)cc1 (stereo unspecified),-,-,28,-,-,32
Cc1cc(NC(=O)Cc2ccccc2C)no1,.,-,-,.,-,-
N/C(=N\OC(=O)c1cccc2ccccc12)c1ccc(Br)cc1,-,-,-,?,-,-
Cc1ccc(-n2nnnc2SCC(=O)c2cc(C)n(-c3cc(C)on3)c2C)cc1,12µM,.,-,-,?,-
CCOC(=O)N/N=C(\C)c1ccc(C)c([N+](=O)[O-])c1,-,-,15.7,?,-,-
O=C(C1CCC1)N1CCN(c2ccnc3cc(Cl)ccc23)CC1,.,-,-,.,?,-
COc1ccc(NC(=S)NC(=O)/C=C/c2ccco2)cc1,-,-,43.3,-,-,100.8
CCn1nccc1C(=O)Nc1ccc(Cl)cc1Cl,-,-,23,-,?,40
O=C(NCc1ccccn1)C(=O)NCC1OCCCN1S(=O)(=O)c1cc(F)ccc1F (stereo unspecified),-,-,-,-,.,-
CCOC(=O)c1cccc(C(=O)Nc2nc3ccc(OC)cc3s2)n1,.,-,-,.,-,39
Cc1cccc(NS(=O)(=O)c2cccc(C(=O)NCc3ccccc3CN3CCOCC3)c2)c1,.,-,.,.,?,.
NC(=O)c1nn(-c2ccccc2)nc1NC(=O)CN1CCOCC1,.,-,-,.,-,-
c1ccc(-c2oc3ncnc(NCCN4CCOCC4)c3c2-c2ccccc2)cc1,-,.,-,?,?,-
Cc1ccc(O)c(NS(=O)(=O)c2cccc3nsnc23)c1,-,-,14,-,-,-
